Data from PubChem BioAssay (NCI).
The panel holds about 83,000 compounds, 20% with a hit somewhere; the sample as a whole holds those more often.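 Single-concentration screen, 48 h exposure, 96-well plates. Endpoint: percent growth. Below 10 = active.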 Active and inactive are the calls of the source.

Key:
Test in all cases: NCI-60 one-dose screen, 48 h (100 = growth as untreated, 0 = no growth, -100 = all killed)
Conditions in all cases: 10 µM unless noted
SK-MEL-2 melanoma = system: SK-MEL-2 melanoma
EKVX NSCLC = system: EKVX NSCLC
SN12C renal = system: SN12C renal
UO-31 renal = system: UO-31 renal
TK-10 renal = system: TK-10 renal
ACHN renal = system: ACHN renal
CAKI-1 renal = system: CAKI-1 renal
A498 renal = system: A498 renal
CCRF-CEM leukemia = system: CCRF-CEM leukemia
MOLT-4 leukemia = system: MOLT-4 leukemia
SR leukemia = system: SR leukemia
RPMI-8226 leukemia = system: RPMI-8226 leukemia
OVCAR-5 ovarian = system: OVCAR-5 ovarian
OVCAR-4 ovarian = system: OVCAR-4 ovarian
SK-OV-3 ovarian = system: SK-OV-3 ovarian
IGROV1 ovarian = system: IGROV1 ovarian
OVCAR-3 ovarian = system: OVCAR-3 ovarian
HS 578T breast = system: HS 578T breast
NCI/ADR-RES ovarian = system: NCI/ADR-RES ovarian
OVCAR-8 ovarian = system: OVCAR-8 ovarian

Measured: growth

Cn1ncc(CC(=O)O)c1-n1nnc2cc(Cl)ccc2c1=O
inactive: SK-MEL-2 melanoma 99.3% | EKVX NSCLC 86% | SN12C renal 92.5% | UO-31 renal 81.1% | TK-10 renal 90.7% | ACHN renal 94.3% | CAKI-1 renal 87.8% | A498 renal 134% | CCRF-CEM leukemia 98.1% | MOLT-4 leukemia 100% | SR leukemia 87.6% | RPMI-8226 leukemia 106% | OVCAR-5 ovarian 98.1% | OVCAR-4 ovarian 94.6% | SK-OV-3 ovarian 111% | IGROV1 ovarian 103% | OVCAR-3 ovarian 114% | HS 578T breast 91.5% | NCI/ADR-RES ovarian 101%

CCOc1cc(\C=N/N=C(N)/C(N)=N\N=C/c2ccc(O)c(OCC)c2)ccc1O
inactive: SK-MEL-2 melanoma 126% | EKVX NSCLC 106% | SN12C renal 101% | UO-31 renal 88.7% | TK-10 renal 127% | ACHN renal 96.5% | CAKI-1 renal 94.5% | A498 renal 106% | CCRF-CEM leukemia 49.7% | SR leukemia 88.8% | RPMI-8226 leukemia 94.8% | OVCAR-8 ovarian 67.9% | OVCAR-5 ovarian 115% | OVCAR-4 ovarian 105% | SK-OV-3 ovarian 113% | IGROV1 ovarian 129% | OVCAR-3 ovarian 113% | HS 578T breast 113% | NCI/ADR-RES ovarian 98.7%

C1=C2CCCC3=Cc4ccccc4OC23Oc2ccccc21
active: A498 renal 5.61% | SR leukemia 6.44% | OVCAR-3 ovarian 3.51%
inactive: SK-MEL-2 melanoma 36% | EKVX NSCLC 57.8% | SN12C renal 34.4% | UO-31 renal 43.3% | TK-10 renal 55.4% | ACHN renal 47.3% | CAKI-1 renal 27.2% | CCRF-CEM leukemia 18.3% | MOLT-4 leukemia 17.5% | RPMI-8226 leukemia 26% | OVCAR-5 ovarian 71.1% | OVCAR-4 ovarian 52.6% | SK-OV-3 ovarian 30.8% | IGROV1 ovarian 44.5% | HS 578T breast 33.4% | NCI/ADR-RES ovarian 11.6%

O=C(Oc1ccccc1)c1cc(O)c(O)c(O)c1
inactive: SK-MEL-2 melanoma 125% | EKVX NSCLC 52.2% | SN12C renal 66.1% | UO-31 renal 53.8% | TK-10 renal 81% | ACHN renal 62.6% | CAKI-1 renal 33.6% | A498 renal 87.3% | CCRF-CEM leukemia 26.6% | MOLT-4 leukemia 62.5% | SR leukemia 32.9% | RPMI-8226 leukemia 65.7% | OVCAR-5 ovarian 107% | OVCAR-4 ovarian 63.7% | SK-OV-3 ovarian 77.3% | IGROV1 ovarian 76% | OVCAR-3 ovarian 18.1% | HS 578T breast 39.9% | NCI/ADR-RES ovarian 61.1%

CCc1ccc(Cc2cnc(NC(=O)c3cc(C)oc3C)s2)cc1
active: A498 renal 8.18%
inactive: SK-MEL-2 melanoma 59.4% | EKVX NSCLC 39.6% | SN12C renal 45.1% | UO-31 renal 43.6% | TK-10 renal 60.1% | ACHN renal 48.7% | CAKI-1 renal 22.2% | CCRF-CEM leukemia 28.5% | SR leukemia 19.5% | RPMI-8226 leukemia 51% | OVCAR-8 ovarian 52.9% | OVCAR-5 ovarian 55.2% | OVCAR-4 ovarian 54.7% | SK-OV-3 ovarian 52.8% | IGROV1 ovarian 43% | OVCAR-3 ovarian 16.7% | HS 578T breast 23.6% | NCI/ADR-RES ovarian 34.1%

Cc1ccc(-c2nn(CC(=O)N3CCOCC3)c(N)c2C#N)cc1
inactive: SK-MEL-2 melanoma 103% | EKVX NSCLC 102% | SN12C renal 102% | UO-31 renal 84.7% | TK-10 renal 105% | ACHN renal 101% | CAKI-1 renal 87.3% | A498 renal 91.3% | CCRF-CEM leukemia 101% | MOLT-4 leukemia 103% | SR leukemia 99% | RPMI-8226 leukemia 108% | OVCAR-5 ovarian 105% | OVCAR-4 ovarian 91.8% | SK-OV-3 ovarian 109% | IGROV1 ovarian 106% | OVCAR-3 ovarian 113% | HS 578T breast 93.1% | NCI/ADR-RES ovarian 108%

O=C(O)c1cc2ccccc2s1
inactive: SK-MEL-2 melanoma 127% | EKVX NSCLC 106% | SN12C renal 106% | UO-31 renal 94.5% | TK-10 renal 123% | ACHN renal 103% | CAKI-1 renal 94.7% | A498 renal 108% | CCRF-CEM leukemia 100% | MOLT-4 leukemia 100% | SR leukemia 104% | RPMI-8226 leukemia 105% | OVCAR-8 ovarian 102% | OVCAR-5 ovarian 103% | OVCAR-4 ovarian 113% | SK-OV-3 ovarian 103% | IGROV1 ovarian 106% | OVCAR-3 ovarian 120% | NCI/ADR-RES ovarian 108%

COC(=O)c1cc(-c2ccc(OC)c(OC)c2)[nH]c1N/N=C/c1c(Cl)cccc1Cl
active: CAKI-1 renal 6.72% | OVCAR-3 ovarian -19.2%
inactive: SK-MEL-2 melanoma 53.6% | EKVX NSCLC 39.9% | SN12C renal 59.1% | UO-31 renal 52.4% | TK-10 renal 57.2% | ACHN renal 54.4% | A498 renal 27.6% | CCRF-CEM leukemia 19.7% | SR leukemia 12.1% | RPMI-8226 leukemia 24.1% | OVCAR-8 ovarian 41.1% | OVCAR-5 ovarian 49.4% | OVCAR-4 ovarian 69.3% | SK-OV-3 ovarian 42.2% | IGROV1 ovarian 42.4% | HS 578T breast 14.3% | NCI/ADR-RES ovarian 26.8%

Cc1nc2cccc(NCc3ccc(C(=O)NO)cc3)c2c(=O)n1-c1ccccc1
inactive: SK-MEL-2 melanoma 61.7% | EKVX NSCLC 61.8% | SN12C renal 63.2% | UO-31 renal 17% | TK-10 renal 15.9% | ACHN renal 30.5% | CAKI-1 renal 28% | A498 renal 41.3% | CCRF-CEM leukemia 13.4% | MOLT-4 leukemia 11.5% | SR leukemia 14.8% | RPMI-8226 leukemia 18.5% | OVCAR-5 ovarian 40% | OVCAR-4 ovarian 62.2% | IGROV1 ovarian 20.4% | OVCAR-3 ovarian 43.9% | HS 578T breast 56.8% | NCI/ADR-RES ovarian 19.2%
active: SK-OV-3 ovarian 4.52%

Cc1cc2c(C(C)C)c(O)c(O)c(/C=N/O)c2c(O)c1-c1c(C)cc2c(C(C)C)c(O)c(O)c(/C=N/O)c2c1O
inactive: EKVX NSCLC 27.2% | SN12C renal 43.7% | UO-31 renal 24.7% | ACHN renal 24% | CAKI-1 renal 26.6% | A498 renal 57.2% | CCRF-CEM leukemia 10.1% | RPMI-8226 leukemia 15% | OVCAR-5 ovarian 48.3% | OVCAR-4 ovarian 28.7% | SK-OV-3 ovarian 18.2% | IGROV1 ovarian 38.5% | OVCAR-3 ovarian 25.6% | HS 578T breast 41.9% | NCI/ADR-RES ovarian 44%
active: SK-MEL-2 melanoma -10.2% | TK-10 renal 0.867% | MOLT-4 leukemia -7.59% | SR leukemia 4.52%

COC(=O)[C@@H](Cc1c[nH]c2ccccc12)NC[C@@H](O)CN1C(=O)/C(=C\c2cc(OC)c(OC)c(OC)c2)c2ccccc21
active: MOLT-4 leukemia 1.92% | RPMI-8226 leukemia 6.06%
inactive: SK-MEL-2 melanoma 58.1% | EKVX NSCLC 85.7% | SN12C renal 73% | UO-31 renal 58.3% | TK-10 renal 101% | ACHN renal 75.5% | CAKI-1 renal 73.1% | A498 renal 69.5% | CCRF-CEM leukemia 20.7% | SR leukemia 12.2% | OVCAR-5 ovarian 105% | OVCAR-4 ovarian 63.1% | SK-OV-3 ovarian 98.6% | IGROV1 ovarian 78.9% | OVCAR-3 ovarian 65.3% | HS 578T breast 76% | NCI/ADR-RES ovarian 78.6%

O=C(OCC(O)(CO)C(=O)NC12CC3CC(CC(C3)C1)C2)c1ccc(Cl)cc1 (stereo not given)
inactive: SK-MEL-2 melanoma 86.3% | EKVX NSCLC 103% | SN12C renal 100% | UO-31 renal 82.6% | TK-10 renal 85.3% | ACHN renal 102% | CAKI-1 renal 99% | A498 renal 102% | CCRF-CEM leukemia 87.8% | MOLT-4 leukemia 83.8% | SR leukemia 86% | RPMI-8226 leukemia 105% | OVCAR-5 ovarian 100% | OVCAR-4 ovarian 107% | SK-OV-3 ovarian 99.7% | IGROV1 ovarian 110% | OVCAR-3 ovarian 101% | HS 578T breast 88.5% | NCI/ADR-RES ovarian 98.6%

Cc1cccc(CN(Nc2ccccc2)c2ccccc2)n1
inactive: SK-MEL-2 melanoma 115% | EKVX NSCLC 79.4% | SN12C renal 97.8% | UO-31 renal 91.8% | TK-10 renal 108% | ACHN renal 102% | CAKI-1 renal 87.3% | CCRF-CEM leukemia 91.2% | MOLT-4 leukemia 91.1% | SR leukemia 93% | RPMI-8226 leukemia 96.3% | OVCAR-8 ovarian 98.5% | OVCAR-5 ovarian 102% | OVCAR-4 ovarian 109% | SK-OV-3 ovarian 104% | IGROV1 ovarian 127% | OVCAR-3 ovarian 99.5% | HS 578T breast 109% | NCI/ADR-RES ovarian 102%

O=c1ccc2nc(-c3ccccc3)nn(-c3ccccn3)c-2c1
inactive: SK-MEL-2 melanoma 96.8% | EKVX NSCLC 109% | SN12C renal 93.1% | UO-31 renal 20.5% | CAKI-1 renal 77.4% | RPMI-8226 leukemia 35.8% | OVCAR-8 ovarian 80% | OVCAR-5 ovarian 117% | OVCAR-4 ovarian 83.5% | SK-OV-3 ovarian 83.9% | IGROV1 ovarian 89% | HS 578T breast 101% | NCI/ADR-RES ovarian 101%
active: TK-10 renal -83.4% | ACHN renal -91.9% | CCRF-CEM leukemia 1.08% | MOLT-4 leukemia -10.6% | SR leukemia 1.2% | OVCAR-3 ovarian -14.9%

CCCN1C2CCC1/C(=C\c1ccc(OC)cc1)C(=O)/C2=C/c1ccc(OC)cc1
inactive: SK-MEL-2 melanoma 72.5% | EKVX NSCLC 77.6% | SN12C renal 75% | UO-31 renal 56.3% | TK-10 renal 85.9% | ACHN renal 81.6% | CAKI-1 renal 74.4% | CCRF-CEM leukemia 67.4% | MOLT-4 leukemia 55% | SR leukemia 45.4% | RPMI-8226 leukemia 40.7% | OVCAR-8 ovarian 72.6% | OVCAR-5 ovarian 93.5% | OVCAR-4 ovarian 73.5% | SK-OV-3 ovarian 79.4% | IGROV1 ovarian 82.2% | OVCAR-3 ovarian 81.8% | HS 578T breast 92% | NCI/ADR-RES ovarian 77%
